Measured values as given in PubChem BioAssay (NCI).
The panel holds about 79,000 compounds, 15% with a hit somewhere; the sample as a whole holds those more often. Calls of active or inactive are those of the source. No stated cut-off is given here; in the data, active means growth inhibition above about 70%; inactive means the rest.

Assay: NCI Yeast Anticancer Drug Screen. Data for the cln2 rad14 strain (AID 165);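 further: 0% = growth equal to vehicle treated cultures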
Details: S. cerevisiae cln2 rad14 strain, stronger effect = higher value; at 50.0 µM unless noted
Summary of the method: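 Compounds are applied to the cln2 rad14 yeast strain, and growth is then compared with that of vehicle-treated cultures to give inhibition.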

| Structure (SMILES) | growth inhibition |
| --- | --- |
| CCOC(=O)[C@]12C3C=CC(C3)C1C(=O)C1OC12 (stereo partly drawn) | -0.5% (inactive) |
| Cc1nnc(N)nc1C | -0.8% (inactive) |
| Nc1nc2ncc(COc3ccc(C(=O)O)cc3)nc2c(=O)[nH]1 | -16.1% (inactive) |
| COc1ccc(CCC(=O)c2ccc(N)cc2)cc1 | -11.5% (inactive) |
| CC1CCC(C(=O)O)(C(Br)C(=O)O)CC1 (stereo not drawn) | -27.9% (inactive) |
| CCCC1([N+](=O)[O-])c2ccccc2-c2ccc([N+](=O)[O-])cc21 (stereo not drawn) | 11% (inactive) |
| CCN(CC)OC(=O)/C=C/c1ccccc1 | 20.2% (inactive) |
| Cc1ccc(O)c(C=NCCN=Cc2cc(C)ccc2O)c1.[Cu+2] | 8.45% (inactive) |
| O=C1c2ccccc2C(=O)N1/N=[N+](\[O-])c1ccccc1 | 7.3% (inactive) |
| Cc1cc(C)c([N+](=O)[O-])cc1N | 13.5% (inactive) |
| Cc1[nH]c(N)nc(=S)c1CCCNc1ccccc1 | -9.15% (inactive) |
| CN(C)C(=S)/N=c1\ssc(=S)n1Cc1cccnc1 | 22.9% (inactive) |
| ClC(Cl)CN(Cc1ccccc1)c1ncc[nH]1 | -59.2% (inactive) |
| CC(C)(C)NC(=O)Nc1ccc2ccccc2c1 | -68.5% (inactive) |
| COc1cc2ccc(Cc3nccc4cc(OC)c(OC)cc34)cc2cc1OC | 91% (active) |
| CC(=O)Nc1cc(S(=O)(=O)O)cc2cc(S(=O)(=O)O)cc(O)c12 | 21.8% (inactive) |
| CC(=O)OC1COC(N2C(=O)C(=O)c3c(C)cc(Cl)nc32)C(OC(C)=O)C1OC(C)=O (stereo not drawn) | -24.1% (inactive) |
| O=C(CC(CC(=O)C(c1ccccc1)c1ccccc1)c1ccccc1)C(c1ccccc1)c1ccccc1 | -0.6% (inactive) |
